Laboratory results reported in the supplement of paper PMC9694430.

What was measured:
Assay in all cases: thermal shift delta Tm vs DMSO control; higher = stronger stabilization (binding)
Settings in all cases: 12.5 µM; protein concentration 2 µM
LOC_OS02G45750-cb003 = test system: LOC_OS02G45750-cb003
In short: (§1)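 Heating from 25°C to 95°C at 0.05°C/s, fluorescence was recorded for 19.5 μl wells of 2 μM E. coli-expressed, purified rice kinase domain in 100 mM potassium phosphate pH 7.5, 150 mM NaCl, 10% glycerol and 5 × SYPRO Orange with compound in DMSO. Boltzmann fits gave melting temperatures for this differential scanning fluorimetry assay. The shift reported is the mean of three replicates against the DMSO-only protein.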

LOC_OS02G54510-cb004 = test system: LOC_OS02G54510-cb004
In short: as §1

LOC_OS03G04050-cb001 = test system: LOC_OS03G04050-cb001
In short: as §1

LOC_OS03G12390-cb001 = test system: LOC_OS03G12390-cb001
In short: as §1

LOC_OS03G27990-cb004 = test system: LOC_OS03G27990-cb004
In short: as §1

LOC_OS03G50450-cb001 = test system: LOC_OS03G50450-cb001
In short: as §1

LOC_OS03G50810-cb003 = test system: LOC_OS03G50810-cb003
In short: as §1

LOC_OS04G35114-cb001 = test system: LOC_OS04G35114-cb001
In short: as §1

LOC_OS04G38480-cb003 = test system: T1, LOC_OS04G38480-cb003
T1 sequence (whole entry): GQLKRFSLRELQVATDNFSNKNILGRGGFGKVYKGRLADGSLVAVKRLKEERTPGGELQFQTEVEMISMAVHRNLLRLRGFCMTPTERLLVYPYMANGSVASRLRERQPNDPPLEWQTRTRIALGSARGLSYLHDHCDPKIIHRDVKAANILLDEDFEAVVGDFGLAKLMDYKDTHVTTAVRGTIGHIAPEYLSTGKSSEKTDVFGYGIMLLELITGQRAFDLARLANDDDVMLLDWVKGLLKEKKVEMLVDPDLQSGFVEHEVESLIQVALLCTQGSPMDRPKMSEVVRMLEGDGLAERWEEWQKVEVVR
In short: as §1

LOC_OS04G41100-cb001 = test system: T2, LOC_OS04G41100-cb001
T2 sequence (whole entry): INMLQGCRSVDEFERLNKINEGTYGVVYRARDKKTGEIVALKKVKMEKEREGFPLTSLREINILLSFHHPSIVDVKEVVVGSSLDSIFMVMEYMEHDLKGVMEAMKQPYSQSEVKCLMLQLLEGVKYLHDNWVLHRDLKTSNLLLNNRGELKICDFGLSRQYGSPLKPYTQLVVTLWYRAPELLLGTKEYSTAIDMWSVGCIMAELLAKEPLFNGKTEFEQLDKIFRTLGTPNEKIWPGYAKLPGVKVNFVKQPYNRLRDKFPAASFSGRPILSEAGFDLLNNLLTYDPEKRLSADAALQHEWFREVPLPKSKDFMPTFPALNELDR
In short: as §1

LOC_OS04G57630-cb004 = test system: LOC_OS04G57630-cb004
In short: as §1

LOC_OS05G07850-cb002 = test system: LOC_OS05G07850-cb002
In short: as §1

LOC_OS05G16824-cb004 = test system: LOC_OS05G16824-cb004
In short: as §1

LOC_OS05G28520-cb001 = test system: LOC_OS05G28520-cb001
In short: as §1

LOC_OS05G30820-cb001 = test system: LOC_OS05G30820-cb001
In short: as §1

LOC_OS05G43570-cb004 = test system: LOC_OS05G43570-cb004
In short: as §1

LOC_OS06G16330-cb003 = test system: LOC_OS06G16330-cb003
In short: as §1

LOC_OS06G22820-cb001 = test system: T3, LOC_OS06G22820-cb001
T3 sequence (whole entry): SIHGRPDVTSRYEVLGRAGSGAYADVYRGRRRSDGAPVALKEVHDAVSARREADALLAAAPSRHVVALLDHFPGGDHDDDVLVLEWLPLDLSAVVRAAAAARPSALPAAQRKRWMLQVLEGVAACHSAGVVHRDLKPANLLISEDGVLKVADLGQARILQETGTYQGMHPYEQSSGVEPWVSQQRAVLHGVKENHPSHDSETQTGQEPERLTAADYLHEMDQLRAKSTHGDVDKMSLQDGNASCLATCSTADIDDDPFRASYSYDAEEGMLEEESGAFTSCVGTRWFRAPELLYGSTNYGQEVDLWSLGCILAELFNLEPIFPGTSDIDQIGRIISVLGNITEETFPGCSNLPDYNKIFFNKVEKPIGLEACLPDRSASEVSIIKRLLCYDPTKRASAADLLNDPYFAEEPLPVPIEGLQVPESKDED
In short: as §1

LOC_OS07G06570-cb004 = test system: LOC_OS07G06570-cb004
In short: as §1

LOC_OS07G07230-cb001 = test system: LOC_OS07G07230-cb001
In short: as §1
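Also: purified Escherichia coli-expressed rice kinase domain construct.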

Chain of LOC_OS06G16330-cb003 (as listed by the source): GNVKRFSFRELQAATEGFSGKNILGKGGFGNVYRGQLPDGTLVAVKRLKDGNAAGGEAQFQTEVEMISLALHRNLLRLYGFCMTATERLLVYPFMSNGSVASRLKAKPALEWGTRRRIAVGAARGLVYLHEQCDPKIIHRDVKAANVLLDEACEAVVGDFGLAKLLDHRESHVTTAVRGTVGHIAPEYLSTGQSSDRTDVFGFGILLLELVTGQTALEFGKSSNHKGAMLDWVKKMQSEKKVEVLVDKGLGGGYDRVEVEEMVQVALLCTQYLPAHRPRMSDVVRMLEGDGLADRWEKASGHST

SMILES | thermal shift delta Tm (LOC_OS02G45750-cb003) [°C] | thermal shift delta Tm (LOC_OS02G54510-cb004) [°C] | thermal shift delta Tm (LOC_OS03G04050-cb001) [°C] | thermal shift delta Tm (LOC_OS03G12390-cb001) [°C] | thermal shift delta Tm (LOC_OS03G27990-cb004) [°C] | thermal shift delta Tm (LOC_OS03G50450-cb001) [°C] | thermal shift delta Tm (LOC_OS03G50810-cb003) [°C] | thermal shift delta Tm (LOC_OS04G35114-cb001) [°C] | thermal shift delta Tm (LOC_OS04G38480-cb003) [°C] | thermal shift delta Tm (LOC_OS04G41100-cb001) [°C] | thermal shift delta Tm (LOC_OS04G57630-cb004) [°C] | thermal shift delta Tm (LOC_OS05G07850-cb002) [°C] | thermal shift delta Tm (LOC_OS05G16824-cb004) [°C] | thermal shift delta Tm (LOC_OS05G28520-cb001) [°C] | thermal shift delta Tm (LOC_OS05G30820-cb001) [°C] | thermal shift delta Tm (LOC_OS05G43570-cb004) [°C] | thermal shift delta Tm (LOC_OS06G16330-cb003) [°C] | thermal shift delta Tm (LOC_OS06G22820-cb001) [°C] | thermal shift delta Tm (LOC_OS07G06570-cb004) [°C] | thermal shift delta Tm (LOC_OS07G07230-cb001) [°C]
Cc1cc(CN2CCN(c3c(Br)cnc4nc(-c5ccc(N6CCN(C)CC6)cc5)[nH]c34)CC2)no1 | 11.1 | 0.56 | 0.42 | 2.08 | 1.47 | 4.97 | 4 | 3.09 | 2.28 | 0.48 | 1.11 | 8.75 | 3.92 | 1.16 | 0.38 | 0.18 | 5.31 | 0.11 | 1.11 | 1.28
CNC(=O)c1cc(Oc2ccc(NC(=O)Nc3ccc(Cl)c(C(F)(F)F)c3)cc2)ccn1 [Sorafenib] | 4.5 | 1.47 | 0.48 | 1.7 | 0.3 | 1.22 | 1.02 | 1.71 | 3.55 | 0.99 | 2.09 | 9.44 | 1.37 | -0.04 | 0.65 | 1.2 | 2.66 | 1.5 | 1 | -0.34
COc1cc2ncnc(Nc3ccc(O)c(Br)c3)c2cc1OC | 1.02 | 0.71 | 0.44 | 4.5 | 2.33 | -0.05 | 2.28 | 4.51 | 2.11 | 0.46 | 0.28 | 12 | -0.59 | 0.86 | 0.54 | 0.23 | 5.86 | 0.8 | 1.76 | 0.01
FC(F)(F)c1ccc(CNc2ccc(Cc3c[nH]c4ncc(Cl)cc34)cn2)cn1 [Pexidartinib (PLX3397)] | 6.87 | 0.69 | 0.27 | 2.08 | 0.52 | 0.54 | 1.63 | 9.82 | 4.16 | 0.51 | 1.53 | 8.75 | 5.17 | 1.46 | 0.74 | 0.8 | 8.9 | 0.41 | 0.14 | -0.31
CCCCNc1ncc(-c2ccc(CN3CCOCC3)cn2)c(NC2CCC(O)CC2)n1 (stereo not given) | 13.7 | 0.36 | 0.34 | 2.88 | 1.94 | 1.29 | 5.33 | 7.84 | 3.1 | 0.46 | 4.09 | 9.44 | 8.95 | 0.2 | 0.7 | 0.43 | 9.08 | 0.1 | 0.37 | 0.71
Cn1nccc1Nc1nccc(-c2ccn([C@H](CO)c3ccc(Cl)c(F)c3)c(=O)c2)n1 | 0.71 | 0.28 | 0.29 | 2.16 | 0.03 | 0.11 | -0.12 | 0.45 | 0.14 | 2.7 | 0.08 | 2.78 | -3.01 | 1.03 | 0.26 | 0.16 | 0.19 | 0.56 | 1.22 | 0.87
